High-throughput results from PubChem BioAssay.
Rows were chosen to be rich in hits. Some 1.5% of all compounds tested hit in one or more screens of this group.
PrPC TRFRET: inhibitors of human cell surface prion protein PrPC, primary screen, cell-based, TR-FRET. Major prion protein (Homo sapiens), P04156. TR-FRET read-out. inhibition, % at 13.8 µM. hit rate 0.43% among 370,000. AID 720596, 2013; in the data active = inhibition above about 24%; also: 0% = median of the test wells and 100% = reference compound wells
TcdB GH inh: TcdB glycohydrolase inhibitors, primary screen, biochemical, single point, plate reader; inhibition, % at 9.99 µM; hit rate 0.24% among 350,000; TcdB glycohydrolase enzymatic assay; in the data active = inhibition above about 10%
BH1578 lux ind: inducers of Vibrio cholerae quorum light production without autoinducers, primary screen, BH1578 luxS cqsA deficient, single point; AID 588436, 2011; activation, % at 18.7 µM; V. cholerae BH1578 lux reporter, luminescence, 6 h; hit rate 0.16% among 350,000; in the data active = activation mostly above about 9.7%, no sharp cut-off
SSB-PriA inh: inhibitors of Klebsiella pneumoniae PriA binding to SSB C-terminal tail, primary screen, biochemical, AlphaScreen. PriA–SSB C-terminal tail interaction (Klebsiella pneumoniae). AlphaScreen SSBct-PriA binding, biotinylated peptide. inhibition, % at 33 µM. hit rate 0.6% among 430,000; in the data active = inhibition mostly above about 37%, no sharp cut-off; inactive = mostly below about 20%;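 also: plate controls were negative control peptide for no effect and reference peptide for full effect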
CCHF vOTU inh-1: CCHFV vOTU protease inhibitors, primary screen, biochemical, Pep-AMC substrate, fluorescence | Crimean-Congo hemorrhagic fever virus L polyprotein viral ovarian tumor (vOTU) protease … | inhibition, % at 11.5 µM | hit rate 0.55% among 370,000; also: 0% = vehicle wells with enzyme and 100% = no enzyme wells
VHR inh abs: VHR1 phosphatase inhibitors, primary screen, biochemical, absorbance, uHTS | Dual specificity protein phosphatase 3 (Homo sapiens), P51452 | recombinant VHR phosphatase, pNPP absorbance | inhibition, % at 13.3 µM | hit rate 0.52% among 290,000; in the data active = inhibition above about 50%
Target sequence (P51452 whole entry, looked up): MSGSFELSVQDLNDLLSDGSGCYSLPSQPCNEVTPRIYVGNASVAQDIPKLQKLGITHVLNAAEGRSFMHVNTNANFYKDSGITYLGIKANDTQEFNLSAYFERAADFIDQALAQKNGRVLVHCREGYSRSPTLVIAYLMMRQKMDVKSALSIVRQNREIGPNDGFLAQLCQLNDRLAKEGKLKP
CCHF vOTU inh-2: CCHFV vOTU protease inhibitors, confirmation, biochemical, Pep-AMC substrate, fluorescence; shares compounds with CCHF vOTU inh-1; Recombinant CCHFV vOTU; inhibition, % at 11.5 µM; hit rate 17% among 1,900
Numbers without * were called inactive. Rule as the data show it, unless noted: active = inhibition above about 30%; inactive = the rest.

For C=CC[C@@H](CC(=O)N(CCO)Cc1ccccc1)C(=O)N[C@H](COC(=O)[C@@H](CC=C)CC(=O)OC(C)(C)C)c1ccccc1 the results were PrPC TRFRET -2.6, TcdB GH inh 1.6, BH1578 lux ind 1.5, SSB-PriA inh -18.7, CCHF vOTU inh-1 31.6* and CCHF vOTU inh-2 8.5.
For C=CC[C@@H](CC(=O)N(CCO)Cc1ccccc1)C(=O)N[C@@H](COC(=O)[C@@H](CC=C)CC(=O)OC(C)(C)C)Cc1c[nH]c2ccccc12 the results were PrPC TRFRET 5.2, BH1578 lux ind inactive, SSB-PriA inh 4.9, CCHF vOTU inh-1 39.9* and CCHF vOTU inh-2 11.6.
For FC(F)(F)c1cccc(Nc2nc3ccc(Br)cc3c(-c3ccccc3)c2-c2cc(-c3ccccc3)c3cc(Br)ccc3n2)c1 the results were SSB-PriA inh -17.0.
CCOC(=O)CSc1nc(-c2ccc(OC)cc2)ns1 was read as PrPC TRFRET 1.3, BH1578 lux ind inactive, SSB-PriA inh -36.4, CCHF vOTU inh-1 33.3*, VHR inh abs 1.8 and CCHF vOTU inh-2 0.0.
CCc1ccc([C@H]2C(C(=O)O)=C[C@@H](CC3CCCC3)N2S(=O)(=O)c2ccc(C)cc2)cc1 was read as PrPC TRFRET 0.8, TcdB GH inh -0.8, BH1578 lux ind inactive, SSB-PriA inh -3.1, CCHF vOTU inh-1 47.4* and CCHF vOTU inh-2 13.2.
`COc1ccc(NC2=C(NCCO)C(=O)c3ccccc3C2=O)cc1` gave PrPC TRFRET -10.0, TcdB GH inh -1.9, BH1578 lux ind -0.3, SSB-PriA inh 23.5, CCHF vOTU inh-1 87.5*, VHR inh abs 10.5 and CCHF vOTU inh-2 57.0*.
`Cc1ccc(Cl)cc1NC1=C/C(=N\S(=O)(=O)c2cccs2)c2ccccc2C1=O` gave PrPC TRFRET -0.7, TcdB GH inh 0.0, BH1578 lux ind -0.2, CCHF vOTU inh-1 95.9*, VHR inh abs 16.6 and CCHF vOTU inh-2 95.4*.
For COc1cccc(OC)c1C(=O)Nc1ccc2c(c1)C(=O)NC2=O the results were SSB-PriA inh -15.0.
Cc1ccccc1COc1cccc2[nH]c(C(=O)N3CCC(N4CCCCC4)CC3)cc12 was read as SSB-PriA inh -19.0.
For O=C(Cc1cccs1)N1CCC(Oc2ncccc2Br)CC1 the results were SSB-PriA inh -10.0.
For CCOC(=O)[C@@H]1CCc2sc(NC(=O)C3CN(C(=O)c4cnccn4)C3)nc21 the results were SSB-PriA inh -9.0.
Screening Nc1ccc(Br)c2cccnc12 returned PrPC TRFRET -3.9, TcdB GH inh 1.3, BH1578 lux ind -0.3, SSB-PriA inh 33.2, CCHF vOTU inh-1 101.4*, VHR inh abs 18.5 and CCHF vOTU inh-2 0.6.
Screening O=C(O)c1cc(NS(=O)(=O)c2ccccc2C(F)(F)F)cc(C(=O)O)c1 returned SSB-PriA inh -6.0.
Screening CCOC(=O)c1cc2sc(C)cc2n1CC(=O)NCc1ccc(F)cc1 returned PrPC TRFRET 0.4, TcdB GH inh -4.9, BH1578 lux ind inactive, SSB-PriA inh -2.2, CCHF vOTU inh-1 29.9*, VHR inh abs 2.9 and CCHF vOTU inh-2 -17.1.
Cc1ccc(CN2C(=O)C[C@@H](NC(=O)OCC3c4ccccc4-c4ccccc43)C/C=C\C2c2ccc(C)cc2)cc1 (some centres undefined) was read as PrPC TRFRET -5.2, TcdB GH inh 0.5, BH1578 lux ind 0.4, SSB-PriA inh 0.4, CCHF vOTU inh-1 32.2* and CCHF vOTU inh-2 -8.9.
Cc1c(C(=O)N/N=C/c2ccc(-c3ccccc3[N+](=O)[O-])o2)sc(N)c1C#N was read as PrPC TRFRET 0.3, BH1578 lux ind inactive, CCHF vOTU inh-1 42.5*, VHR inh abs -12.4 and CCHF vOTU inh-2 -6.5.
`O=C(c1ccc(S(=O)(=O)c2ccccc2)cc1)N1CCc2ccccc2C1` gave PrPC TRFRET -1.2, BH1578 lux ind inactive, SSB-PriA inh 7.2, CCHF vOTU inh-1 34.8*, VHR inh abs -2.2 and CCHF vOTU inh-2 -16.5.
For CC(C)(C)NC(=O)CN(C(=O)CCN1CCCc2ccccc21)C(C)(C)C the results were PrPC TRFRET 8.0, TcdB GH inh -43.2, BH1578 lux ind -0.2, SSB-PriA inh -6.0, CCHF vOTU inh-1 15.6 and VHR inh abs -0.2.
`Cc1cccc(OCC(=O)Nc2ccc(CN3CCOCC3)cc2)c1C` gave PrPC TRFRET 1.4, TcdB GH inh 1.1, BH1578 lux ind 0.9, SSB-PriA inh 1.0, CCHF vOTU inh-1 34.6*, VHR inh abs 16.3 and CCHF vOTU inh-2 -7.8.
Screening O=C(/C=C/c1cccs1)Nc1nnc(-c2ccc3c(c2)OCO3)o1 returned SSB-PriA inh -32.0.
`O=C(Nc1ccccc1F)c1cc(C2CCN(C(=O)c3ccno3)CC2)[nH]n1` gave SSB-PriA inh 0.0.
CCOc1ncccc1C(=O)N1CCN(c2ccc(-n3cncn3)nn2)CC1 was read as SSB-PriA inh -6.0.
`CN(CC1Cc2ccccc2CO1)S(=O)(=O)c1ccc(F)c(C(=O)O)c1` (centres undefined) gave SSB-PriA inh -8.0.
`O=C(CNC(=O)c1cccs1)N/N=C\c1c(F)cccc1Cl` gave SSB-PriA inh 1.0.
Screening Cc1cc(C)c2nc(N3C(=O)C(O)=C(C(=O)c4ccco4)C3c3cccc(O)c3)sc2c1 (centres undefined) returned PrPC TRFRET -2.2, TcdB GH inh 1.4, BH1578 lux ind -0.4, SSB-PriA inh -3.3, CCHF vOTU inh-1 35.6* and CCHF vOTU inh-2 -1.2.
Screening Cc1cc(C)c2nc(N3C(=O)C(O)=C(C(=O)c4ccco4)C3c3ccc(O)cc3)sc2c1 (centres undefined) returned PrPC TRFRET 1.9, TcdB GH inh -0.8, BH1578 lux ind -0.6, SSB-PriA inh 4.2, CCHF vOTU inh-1 33.8* and CCHF vOTU inh-2 6.4.
O=C(O)c1ccc(NC2=C/C(=N/S(=O)(=O)c3ccccc3)c3ccccc3C2=O)cc1 was read as PrPC TRFRET -34.6, TcdB GH inh 0.7, BH1578 lux ind inactive, CCHF vOTU inh-1 108.5*, VHR inh abs 37.4 and CCHF vOTU inh-2 113.4*.
Screening COc1cccc(CC(=O)NC[C@](C)(O)c2ccc(-c3ccccc3)cc2)c1 returned SSB-PriA inh -15.0.
`CCCCCn1c(SCC(=O)C(C)(C)C)nc2cc(C(=O)N3CCN(C)CC3)ccc2c1=O` gave SSB-PriA inh -12.0.
For COc1cccc2cc(C(=O)NCc3ccc(F)cc3)c(=N)oc12 the results were PrPC TRFRET -0.5, TcdB GH inh 0.2, BH1578 lux ind inactive, SSB-PriA inh -3.1, CCHF vOTU inh-1 -6.6 and VHR inh abs 23.6.
